# Source: PubChem
# PostGolgi yeast: growth inhibition of a yeast mutant, post-Golgi transport screen; inhibition, % at 10 µM; post-Golgi transport phenotypic cell assay; AID 739; 98,000 tested, 0.9% active;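 further: yeast cells grown in 1536-well plates; yeast grown about 18 h at 30C before absorbance read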
# CYP2C9 inhib: human CYP2C9 inhibition. P11712. CYP2C9 Supersomes, luciferin-H conversion, luminescence. inhibition, % at 5 µM. 96,000 tested, 20% active. AID 777;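 active means blocking of liver enzyme CYP2C9 beyond about 50% at 5 µM, limit read from the data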
# CYP2C9 activ: CYP2C9 (human) activation. recombinant CYP2C9, luciferin-H conversion, luminescence; hits give high values; factor 1 = untreated enzyme, 0 = blocked. activation factor at 5 µM. AID 1024. P11712. 96,000 tested, 1.4% active;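 active means activation factor of 2 or more for CYP2C9 at a 5 µM dose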;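 further: 0 = sulfaphenazole-blocked wells and 1 = vehicle-only wells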
# PostGolgi ctrl: inhibits growth of the yeast control strain | inhibition, % at 10 µM | efflux-deficient yeast background strain, growth absorbance A615, 16 h | 98,000 tested, 5% active
# CYP2C19 inhib: blocks human cytochrome P450 2C19 | P33261 | CYP2C19 Supersomes, luciferin-H EGE luminescence, 30 min | inhibition, % at 5 µM | 96,000 tested, 21% active | AID 778;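 active means CYP2C19 inhibition above a set limit at 5 µM in the primary screen, cut at about 50% in these data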;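 further: plate controls were negative control wells for no effect and 2.5 mM tranylcypromine positive control for full effect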
# Target sequence (P33261 whole entry, looked up): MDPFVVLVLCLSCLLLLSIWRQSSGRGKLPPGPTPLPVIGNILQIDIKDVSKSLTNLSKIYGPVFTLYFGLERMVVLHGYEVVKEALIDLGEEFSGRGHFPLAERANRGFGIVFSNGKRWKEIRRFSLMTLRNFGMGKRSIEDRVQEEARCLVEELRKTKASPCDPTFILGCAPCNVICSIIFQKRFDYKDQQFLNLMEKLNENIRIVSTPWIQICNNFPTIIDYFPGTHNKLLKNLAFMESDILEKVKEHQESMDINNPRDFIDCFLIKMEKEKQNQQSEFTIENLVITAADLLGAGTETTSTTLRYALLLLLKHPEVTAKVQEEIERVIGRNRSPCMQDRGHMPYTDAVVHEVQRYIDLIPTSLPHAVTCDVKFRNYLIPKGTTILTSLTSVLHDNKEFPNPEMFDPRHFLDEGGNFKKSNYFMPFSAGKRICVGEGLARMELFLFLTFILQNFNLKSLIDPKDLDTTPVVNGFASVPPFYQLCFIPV
# CYP2C19 activ: increases human CYP2C19 enzyme activity; AID 1025; activation factor at 5 µM; recombinant CYP2C19, luciferin-H EGE luminescence; hits give high values; 0 = fully inhibited enzyme, 1 = untreated enzyme; 96,000 tested, under 10 active;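 active means activation factor of at least 2 at 5 µM in the primary screen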;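 further: 0 = wells with 2.5 mM tranylcypromine and 1 = vehicle-only wells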
# Numbers without * were called inactive; . = no result given. Compounds with a hit are over-represented: about 32% of the library has one in this group of screens. Unless noted, no stated cut-off is given here; in the data, active means inhibition above about 30%; inactive means the rest.
SMILES,PostGolgi yeast,CYP2C9 inhib,CYP2C9 activ,PostGolgi ctrl,CYP2C19 inhib,CYP2C19 activ
CCCCc1c(C)nn(-c2nnc3c4ccccc4n(C)c3n2)c1C,3,14,0.9,27,12,0.9
O=C(CCS(=O)(=O)c1cccc2nsnc12)N1CCN(Cc2ccc3c(c2)OCO3)CC1,10,5,0.9,3,6,0.9
COc1ccc(Cn2c(=O)n(Cc3ccco3)c(=N)c3c4c(sc32)COC(C)(C)C4)cc1,12,91*,0.1,15,61*,0.4
Cc1ccc(CN(C)C(=O)C2CCCN2C(=O)c2cccs2)o1 (configuration not stated),-3,14,0.9,3,57*,0.4
O=C(CN1CCN(Cc2ccc3c(c2)OCO3)CC1)N1CCc2[nH]c3ccc(F)cc3c2C1,4,76*,0.2,11,84*,0.2
COc1ccc(CC(=O)N2CC(C)CC(C)C2)cc1 (configuration not stated),4,-3,1,23,41,0.6
CCc1cc(-c2n[nH]c(=S)n2-c2cccc(C)c2)cs1,-4,31,0.7,2,63*,0.4
Cc1ccc(OCc2nc(C#N)c(N3CCN(Cc4ccccc4)CC3)o2)cc1,-6,84*,0.2,27,68*,0.3
CCOCCCNC(=O)C(c1ccc(Cl)cc1)N1CCN(c2ccccc2)CC1 (configuration not stated),5,18,0.8,31*,51*,0.5
Oc1ccccc1-c1n[nH]c(=S)n1Cc1ccco1,0,-10,1.1,-11,18,0.8
CC1(C)CC(=O)C(C(=O)CCCCC(=O)C2C(=O)CC(C)(C)CC2=O)C(=O)C1,-6,-19,1.2,-10,-12,1.1
Cc1ccc(C(=O)OCC(=O)Nc2ccccc2)cc1NC(=O)c1ccco1,-5,15,0.8,8,26,0.7
C1=CC2CC1CC2CN1CCN(c2ccccc2)CC1 (configuration not stated),-8,20,0.8,11,66*,0.3
Nc1nc(SCC(=O)NC2CCCCCC2)[nH]c(=O)c1-c1ccccc1,7,-24,1.2,3,2,1
CCN(CC)C(=O)CSc1nc(N)c2c3c(sc2n1)CC(C)CC3 (configuration not stated),-3,54*,0.5,25,56*,0.4
Cc1c(C(=O)OCC(C)C)[nH]c2c1C(=O)CC(c1ccco1)C2 (configuration not stated),-4,38,0.6,8,10,0.9
COc1ccc(C2CC(c3ccc(Cl)cc3Cl)Nc3nc(N)nn32)cc1 (configuration not stated),0,37,0.6,-2,44,0.6
CC(=O)NS(=O)(=O)c1ccc(NC(=O)c2cc(-c3ccc(C)c(C)c3)nc3ccccc23)cc1,-3,16,0.8,-5,12,0.9
O=C(Nc1ccc2c(c1)OCO2)N1CCN(C(=O)C2CCCO2)CC1 (configuration not stated),-5,.,.,0,.,.
Cn1c(CN2CCCC2)nc2cc(NC(=O)C3CCCCC3)ccc21,11,8,0.9,1,0,1
Cc1ccc(S(=O)(=O)/N=C(\Sc2ccccc2)c2ccccc2)cc1,2,62*,0.4,0,34,0.7
CCc1ccccc1NC(=O)COC(=O)C1CC(=O)N(c2ccc(F)cc2)C1 (configuration not stated),-7,3,1,7,10,0.9
Cc1csc(C(C#N)C(=O)c2ccc(S(=O)(=O)N3CCCC3)cc2)n1 (configuration not stated),-6,72*,0.3,16,22,0.8
O=C1Nc2ccccc2N=C(c2ccccc2)C1N1CCOCC1 (configuration not stated),2,59*,0.4,-1,54*,0.5
COC(=O)c1cc2ccsc2n1CC(=O)Nc1cc(Cl)ccc1OC,-14,36,0.6,19,51*,0.5
SMILES,PostGolgi yeast,CYP2C9 inhib,CYP2C9 activ,PostGolgi ctrl,CYP2C19 inhib,CYP2C19 activ
CC(=O)NCCn1c(SCC(=O)c2ccccc2)nc2ccccc2c1=O,-4,55*,0.4,24,71*,0.3
NC(=O)NCCC1=CCCCC1,-6,5,0.9,2,-1,1
Cc1ccc(NC(=O)/C(C#N)=C/c2cc(C)n(-c3ccc(N4CCOCC4)c([N+](=O)[O-])c3)c2C)c(C)c1,9,20,0.8,14,-2,1
COC(=O)c1ccccc1NC(=O)COc1ccccc1,-3,2,1,4,53*,0.5
NC(=O)C1(N2CCCCC2)CCN(C(=O)c2cccs2)CC1,0,9,0.9,2,29,0.7
COc1cc(S(=O)(=O)NC2CCCCC2)ccc1F,5,-109,2.1*,12,85*,0.2
Cc1cc2c(N=O)c(NO)ccc2[nH]1,-3,46,0.5,11,26,0.7
COC(=O)c1ccc(OCC(=O)c2ccc(O)cc2O)cc1,0,19,0.8,7,38,0.6
Cc1ccc(NC(=O)CN2CC(C)SC2=NC2CCCCC2)cc1 (configuration not stated),5,10,0.9,25,82*,0.2
CC(CCc1ccccc1)NC(=O)c1cccnc1 (configuration not stated),3,-14,1.1,17,4,1
COc1ccc(NCc2cc3ccccc3[nH]c2=O)cc1,30,29,0.7,7,82*,0.2
C=CCc1ccccc1OCCn1ccnc1,1,85*,0.1,-5,92*,0.1
O=C1/C(=C/c2cccnc2)Sc2ccccc21,-3,66*,0.3,2,78*,0.2
CN(C)c1ccc(-c2nn3c(-c4cccnc4)nnc3s2)cc1,.,10,0.9,.,38,0.6
Cc1ccc(-c2cc(-c3ccc(F)cc3)nc(N)c2C#N)o1,9,52*,0.5,8,39,0.6
CC#CCCCC(=O)Nc1cccc(C(=O)O)c1,-1,-4,1,6,39,0.6
O=C(Nc1nccs1)c1ccc(Cl)c(S(=O)(=O)N2CCOCC2)c1,0,25,0.7,1,18,0.8
CCn1c(SCC(=O)NCCc2ccc(F)cc2)nnc1-c1cccs1,6,14,0.9,5,12,0.9
Cc1ccc(NC(=O)CSc2nnc(Cc3cccn3C)n2-c2ccc(F)cc2)cc1,-4,13,0.9,13,5,0.9
CNC(=O)/C(C#N)=C/c1ccc(-c2ccc(OC)cc2[N+](=O)[O-])o1,-6,9,0.9,-5,7,0.9
CN(c1ccccc1C(=O)O)S(=O)(=O)c1ccc2c3c(cccc13)C(=O)N2,-1,.,.,6,.,.
CCOC(=O)c1nc2sc3c(c2c(=O)[nH]1)CCCC3,-3,0,1,-2,-4,1
CC(C)Cc1nc(NCCN2CCOCC2)c(C#N)c2c1COC(C)(C)C2,51*,79*,0.2,100*,88*,0.1
O=C(c1ccc(N2C(=O)C3CC=C(Cl)CC3C2=O)cc1)N1CCCCC1 (configuration not stated),1,-11,1.1,1,-24,1.2
